Consider 40 compounds from PubChem BioAssay (EPA / NIEHS).

SMILES strings stand for the structures. Values joined by “and” are separate entries in the source; they are usually repeats but may differ in a detail not shown here. Identical values can stand only once. Active and inactive are the calls of the source. Rule for the calls: active = hit-call score of the fitted dose curve at least 0.9, where 1 is the maximum; inactive = score below 0.9.

The AC50 is the concentration at which the activity in the assay is half-maximal.

The assay deals with Nuclear respiratory factor 1 (Homo sapiens) (UniProt Q16656). In words: ATG_NRF1_CIS: Attagene CIS-FACTORIAL HepG2 Assay for human Nuclear Respiratory Factor 1 (NRF1) Orphan Gene (AID 2282987). The conditions noted are these: HepG2 NRF1 cis-element reporter, Attagene multiplex; actives raise or lower the signal. The method, then: ATG_CIS is a cell-based, multiplexed-readout assay that uses HepG2, a human liver cell line, with measurements taken at 24 hours after chemical dosing in a 24-well plate.ATG_NRF1_CIS is one of 52 assay component(s) measured or calculated from the ATG_CIS assay. It is designed to make measurements of mRNA induction, a form of inducible reporter, as detected with fluorescence intensity signals by Reverse transcription polymerase chain reaction (RT-PCR) and Capillary electrophoresis technology.Data from the assay component ATG_NRF1_CIS was analyzed into 1 assay endpoint. This assay endpoint, ATG_NRF1_CIS, was analyzed with bidirectional fitting relative to DMSO as the negative control and baseline of activity. Using a type of inducible reporter, measures of mRNA for gain or loss-of-signal activity can be used to understand the reporter gene at the transcription factor-level as they relate to the gene NRF1. Furthermore, this assay endpoint can be referred to as a primary readout, because this assay has produced multiple assay endpoints where this one serves a reporter gene function. To generalize the intended target to other relatable targets, this assay endpoint is annotated to the dna binding intended target family, where the subfamily is nuclear respiratory factors.
Nuclear respiratory factor 1 (Homo sapiens), sequence (Q16656 whole entry, looked up): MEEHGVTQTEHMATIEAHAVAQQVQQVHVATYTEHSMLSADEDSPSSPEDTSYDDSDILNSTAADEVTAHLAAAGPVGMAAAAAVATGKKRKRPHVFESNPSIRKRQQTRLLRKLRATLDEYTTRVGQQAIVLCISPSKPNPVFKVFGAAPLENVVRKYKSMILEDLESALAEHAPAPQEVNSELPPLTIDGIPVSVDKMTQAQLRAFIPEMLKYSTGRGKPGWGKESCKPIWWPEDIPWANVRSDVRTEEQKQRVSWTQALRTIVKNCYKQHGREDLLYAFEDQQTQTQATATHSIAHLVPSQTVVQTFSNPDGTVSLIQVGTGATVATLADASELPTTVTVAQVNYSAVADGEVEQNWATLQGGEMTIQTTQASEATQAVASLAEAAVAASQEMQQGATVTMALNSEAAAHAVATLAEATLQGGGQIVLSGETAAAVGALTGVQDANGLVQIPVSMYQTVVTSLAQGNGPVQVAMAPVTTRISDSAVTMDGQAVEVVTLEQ
Human liver HepG2 cells are transiently transfected with multiple reporter transcription units (MRTUs) in 6-well plates using FuGene 6 reagent (Roche; 3 ml FuGene/1 mg DNA). The MRTU constructs are regulated by a cis-regulating element (promoter). […] A major difference between the CIS and TRANS system is that in CIS activities of endogenous TFs are measured, whereas the TRANS assay evaluates changes in activities of exogenous, chimeric NR-Gal4 proteins. […] At the end of 24 hour incubation, total RNA was isolated using TriZol reagent (Invitrogen). The isolated RNA is then reverse-transcribed using oligo(dT) primer and Mo-MLV reverse transcriptase (Invitrogen) with DNAse I (Ambion) treatment for 30 min. The one-tenth of the produced cDNA was amplified by PCR using Taq DNA polymerase (Invitrogen) and two reporter sequence-specific primers. The PCR products were fluorescently labeled by primer extension with 6-arboxyfluorescein (6-FAM) 5'-labeled reporter sequence-specific primer (2 min at 95 C, 20 s at 68 C and 10 min at 72 C) and these products were digested with 5U of HpaI (New England Biolabs) for 2h at 37 C. The fragments were purified using Qiaquick PCR columns (Qiagen), analyzed on an ABI 3130xL genetic analyzer (Applied Biosystems) with peak positions identified by using a set of X-rhodamine (ROX)-labeled MapMarker1000 molecular weight standards (BioVentures). The raw capillary electrophoresis data was processed using Attagraph software (Attagene).
With `FC(F)C(F)(F)COCC1CO1` (stereo not given), the compound was classed as inactive.
The same measure, in the same setting: to `O=C(O)c1cccc(C[C@@H]2COc3ccc(OCc4nc5cc(F)ccc5s4)cc3[C@@H]2O)c1` belongs “inactive”; to `COS(C)(=O)=O`, “inactive”; to `O=S(=O)(O)c1ccc(N=Nc2c(O)ccc3cc(S(=O)(=O)O)ccc23)cc1`, “inactive”.
Regarding `Cc1cccc(O)c1C`, the result was inactive.
Same read-out and setting: to `c1ccc(C(O[C@@H]2CCCN(CCc3ccc4c(c3)OCO4)C2)c2ccccc2)cc1` belongs “inactive”.
The same measure, in the same setting: to `C[C@]12C=CC(=O)C=C1CC[C@H]1[C@@H]3C[C@@H](O)[C@](O)(C(=O)CO)[C@@]3(C)C[C@H](O)[C@@]12F` belongs “inactive”; to `Cn1c(=O)c2[nH]cnc2n(C)c1=O`, “inactive”; to `O=C(O)c1cccc(C(=O)O)c1`, “inactive”.
On the same count and under the same terms, under `OCCC(F)(F)C(F)(F)C(F)(F)C(F)(F)F` stands “inactive”; under `O=C(O)c1ccc2c(c1)nc(C(=O)NC1CCN(C3CC3)CC1)n2Cc1cc(-c2ccc(Cl)s2)on1`, “inactive”.
`CC1(C)C(=O)N(Cl)C(=O)N1Cl`: the outcome was inactive.
The same measure, in the same setting: under `c1ccc2ncccc2c1` stands “inactive”.
With `OC(O)(C(F)C(O)(O)C(F)(F)F)C(F)(F)F`, the half-maximal activity concentration (AC50) was 38.6 µM (active) and 72.7 µM (active).
For `NNC(=O)c1ccncc1`, the result was inactive.
The same measure, in the same setting: to `OCc1ccccc1` belongs “inactive”; to `O=S1(=O)CCCO1`, “inactive”; to `OC[C@H]1O[C@@H]2O[C@H]3[C@H](O)[C@@H](O)[C@@H](O[C@H]4[C@H](O)[C@@H](O)[C@@H](O[C@H]5[C@H](O)[C@@H](O)[C@@H](O[C@H]6[C@H](O)[C@@H](O)[C@@H](O[C@H]7[C@H](O)[C@@H](O)[C@@H](O[C@H]1[C@H](O)[C@H]2O)O[C@@H]7CO)O[C@@H]6CO)O[C@@H]5CO)O[C@@H]4CO)O[C@@H]3CO`, “inactive”.
On the same count and under the same terms, under `CCCCC(CC)C(=O)OCCOCCOCCOC(=O)C(CC)CCCC` (stereo not given) stands “inactive”; under `NC(N)=O`, “inactive”.
As for `FC(F)(F)COC(OCC(F)(F)F)OCC(F)(F)F`, the result was inactive.
On the same count and under the same terms, under `CCOC(N)=O` stands “inactive”; under `O=C(Cl)C(F)(F)C(F)(F)C(F)(F)C(=O)Cl`, “inactive”.
The same measure, in the same setting: under `O=C(O)CO` stands “inactive”; under `CCc1ccc(O)c(C(C)(C)C)c1`, “inactive”.
In the case of `OC(CCl)CCl`, the result was inactive.
Still for that read-out and setting: under `NC(=O)NN=Cc1ccc([N+](=O)[O-])o1` stands “inactive”.
Regarding `Nc1ccn([C@@H]2O[C@H](CO)[C@@H](O)[C@@H]2O)c(=O)n1`, the call was inactive.
On the same count and under the same terms, under `C[C@@H](Oc1ccc(CNC(=O)c2cccnc2Oc2ccc3c(c2)OCO3)c(F)c1)C(=O)O` stands “inactive”; under `CC[C@H](C)C(=O)O[C@H]1C[C@H](O)C=C2C=C[C@H](C)[C@H](CC[C@@H](O)C[C@@H](O)CC(=O)O)[C@H]21`, “inactive”.
Same read-out and setting: to `O=C(O)[C@H](O)[C@@H](O)C(=O)O` belongs “inactive”; to `CCCCCCCCCC`, “inactive”; to `OC[C@H]1O[C@@](CO)(O[C@H]2O[C@H](CO)[C@@H](O)[C@H](O)[C@H]2O)[C@@H](O)[C@@H]1O`, “inactive”.
Still for that read-out and setting: under `OC(Cn1cncn1)(Cn1cncn1)c1ccc(F)cc1F` stands “inactive”; under `CC(C)CC(C)O` (stereo not given), “inactive”.
With `CNC(C)=O`, the outcome was inactive.
The same measure, in the same setting: under `CC(C)CCCCCCOC(=O)C1CCCCC1C(=O)OCCCCCCC(C)C` (stereo not given) stands “inactive”; under `NC(=O)N1c2ccccc2C=Cc2ccccc21`, “inactive”; under `CCCCN1C(=O)[C@@H]([C@H](O)C2CCCCC2)NC(=O)C12CCN(Cc1ccc(Oc3ccc(C(=O)O)cc3)cc1)CC2`, “inactive”.
Still for that read-out and setting: under `NCC(F)(F)C(F)(F)C(F)(F)C(F)(F)F` stands “inactive”.
